Pemphigus Ab inh – human desmoglein-3 autoantibody binding inhibition | P32926 | DSG3-coupled beads, scFv-anti-DSG3-GFP binding, flow cytometry; hits give low values | binding (percent of control), % at 10 µM | 310,000 tested, 0.48% active | AID 588358;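 active = binding more than 3 SD below its plate's average and above zero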;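 note: hits lower antibody fragment binding to DSG3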
KLK7 zymogen act – activates the human kallikrein-7 zymogen | P49862 | purified proKLK7, EDANS-DABCYL substrate fluorescence; 100% is mature enzyme control, 0% vehicle | activation, % at 7 µM | 370,000 tested, 0.9% active;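 active = activation above the mean of all tested compounds plus 3 SD, computed per campaign excluding outliers beyond control limits, cut at about 13% in these data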
ADAM10 inh – ADAM10 inhibition, QFRET primary screen | O14672 | recombinant ADAM10, EDANS/DABCYL FRET peptide cleavage, 3 h | inhibition, % at 7 µM | 370,000 tested, 0.62% active | AID 720582;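 active = inhibition above a per-campaign cutoff equal to the mean of compounds falling between control-based bounds plus 3 SD, cut at about 20% in these data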;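 note: 0% = DMSO wells while the 100% control is not disclosed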
Target sequence (O14672 214-748 limits assumed): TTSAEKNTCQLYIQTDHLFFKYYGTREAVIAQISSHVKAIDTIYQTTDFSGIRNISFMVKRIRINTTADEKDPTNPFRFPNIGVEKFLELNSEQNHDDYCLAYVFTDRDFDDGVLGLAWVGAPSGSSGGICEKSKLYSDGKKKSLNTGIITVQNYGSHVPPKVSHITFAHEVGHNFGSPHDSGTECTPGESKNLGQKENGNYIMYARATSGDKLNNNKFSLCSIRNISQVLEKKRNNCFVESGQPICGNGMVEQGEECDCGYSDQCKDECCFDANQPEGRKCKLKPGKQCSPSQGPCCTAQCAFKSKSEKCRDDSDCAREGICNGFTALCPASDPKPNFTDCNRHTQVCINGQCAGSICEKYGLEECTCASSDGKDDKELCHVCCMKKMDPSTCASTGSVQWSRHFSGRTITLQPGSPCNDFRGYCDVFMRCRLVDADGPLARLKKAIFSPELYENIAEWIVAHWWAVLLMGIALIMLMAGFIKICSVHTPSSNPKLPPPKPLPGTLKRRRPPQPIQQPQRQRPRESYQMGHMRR
ADAM17 inh – ADAM17 inhibition, QFRET primary screen; 370,000 tested, 0.83% active; P78536; AID 720648; recombinant ADAM17, EDANS/DABCYL FRET peptide cleavage; inhibition, % at 6.95 µM;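 active = inhibition above the mean of compounds lying between control limits plus 3 SD, set per campaign, cut at about 8.5% in these data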;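 note: 0% = DMSO-only wells as the low control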
rCAG binder – molecules binding r(CAG) RNA repeats. r(CAG) RNA repeat, TO-PRO-1 dye displacement fluorescence. inhibition, % at 3 µM. 370,000 tested, 1.3% active;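 active = inhibition above the plate cutoff, the mean of all test compounds on that plate plus 3 SD, cut at about 35% in these data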;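 note: 0% = DMSO alone and 100% = 100 µM mitoxantrone as full dye displacement; higher means more dye released from RNA so lower well fluorescence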
MPTP block – inhibitors of mitochondrial permeability transition pore. isolated mouse mitochondria, Ca2+ swelling absorbance, 30 min. inhibition, % at 10 µM. 360,000 tested, 1.4% active;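 active = inhibition of 50% or more, scaled per plate between neutral and stimulator controls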;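 note: 0% = DMSO wells given calcium and 100% = 1 mM EGTA wells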
ADAM10 counter – counter-screen for ADAM17 exosite inhibitors: inhibitors of human ADAM10. shares compounds with ADAM17 inh. recombinant ADAM10, EDANS/DABCYL FRET peptide cleavage, 3 h. inhibition, % at 6.95 µM. 2,900 tested, 47% active. AID 743256;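 active = mean inhibition over the triplicate runs exceeds the activity threshold set in the earlier primary screen, cut at about 20% in these data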;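 note: 0% = DMSO wells and 100% = marimastat wells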
ADAM17 confirm – human ADAM17 inhibition, confirmation. 2,900 tested, 65% active. inhibition, % at 6.95 µM. AID 743257. shares compounds with ADAM17 inh. recombinant ADAM17, EDANS/DABCYL QFRET peptide cleavage;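 active = mean inhibition across replicates above the hit cutoff set in the primary screen, cut at about 8.5% in these data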;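 note: 0% = DMSO wells and 100% = marimastat wells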
* = called active by the depositor; i = inactive; · = no result shown. In the library only some 4.7% were active in any assay of this set; here they are far more common.

SMILES	Pemphigus Ab inh	KLK7 zymogen act	ADAM10 inh	ADAM17 inh	rCAG binder	MPTP block	ADAM10 counter	ADAM17 confirm
CCN(CCO)c1ccc(NC(=S)Nc2cccc(S(=O)(=O)N(C)C)c2)cc1	106	0	-5	-3	8	0	·	·
CCOC(=O)[C@]12CCCCC/C=C\1N(CCc1ccc(Cl)cc1)C(=O)[C@H]2CC(=O)N1CCCCC1	·	0	-1	-1	3	·	·	·
COc1ccc(C2C(C#N)=C(C)NC3=C2C(=O)CC(C)(C)C3)c(OC)c1 (stereo not given)	107	·	·	·	·	-2	·	·
COc1ccccc1CNS(=O)(=O)c1ccc(F)cc1Br	·	0	5	6	1	·	·	·
C[C@@H]1CC=C[C@H]2[C@H]1C(=O)N(Cc1ccccc1)[C@H]2c1ccc(-c2ccoc2)cc1F	98	0	18	13*	10	-1	10	8
CCCCc1c(-c2ccccc2OC)ncn1Cc1ccc([N+](=O)[O-])cc1	·	1	-14	-4	3	·	·	·
CNC(C)C(=O)NC(C(=O)N1CCCC1C(=O)Nc1cccc2ncccc12)C(C)C (stereo not given)	·	·	-1	-4	·	·	·	·
Cc1cc(C)cc(C(=O)Nc2nc3ccccc3[nH]2)c1	95	0	11	0	6	0	·	·
COc1ccc(OC)c(-c2cc(C3CCN(C(=O)OC(C)(C)C)CC3)[nH]n2)c1	104	1	-5	-2	-7	-3	·	·
O=C(NCCC1CCCCN1S(=O)(=O)c1ccccc1)C(=O)Nc1ccc(F)cc1 (stereo not given)	102	0	-11	9.7*	-3	-1	11	8
COc1ccc(OC)c(Nc2ccc(Nc3cc(OC)ccc3OC)nn2)c1	108	1	14	18*	7	9	10	9
COc1ccc(CNC(=O)C2(CC3CC(c4ccccc4)=NO3)CCN(C(=O)C3(C)CC3)CC2)cc1 (stereo not given)	103	1	7	8.7*	-4	-2	1	5
NC(=O)c1ncn([C@@H]2O[C@H](C(=O)Nc3ccc(C(=O)N4CCCCC4)cc3)[C@@H](O)[C@H]2O)n1	·	1	-13	-3	1	·	·	·
O=C(Nc1ccc(OC(F)(F)F)cc1)C1CCCN(C(=O)c2ccc(Cl)cc2)C1 (stereo not given)	·	0	4	-1	1	3	·	·
COc1ccc(OC)c(NC(=O)COC(=O)c2c3c(nc4ccccc24)CCCC3)c1	102	1	9	11*	4	-1	16	14*
CC(C)n1nnnc1C1(C)CCSCC(=O)N1Cc1cccc(C(F)(F)F)c1 (stereo not given)	·	0	-7	-5	3	·	·	·
Fc1ccc(C(CCNCc2cccs2)c2ccco2)cc1 (stereo not given)	·	0	-3	0	-6	4	·	·
CC(Oc1ccc(Cl)cc1Cl)C(=O)Nc1cccc(O)c1 (stereo not given)	96	0	-5	-1	-1	0	·	·
COc1ccccc1NS(=O)(=O)c1cc(NC(=O)Nc2ccccc2)ccc1N1CCCCC1	118	0	13	8.8*	26	30	4	8
Cc1ccc(CNC(=O)C(=O)NCCC2CCCCN2S(=O)(=O)c2ccc(C)cc2)cc1 (stereo not given)	112	0	19	13*	0	-1	6	2
CN(c1cccc(NC(=O)CN(c2cccc(Cl)c2)S(=O)(=O)c2ccc(Cl)cc2)c1)S(C)(=O)=O	108	0	18	11*	6	17	31*	16*
CC(Oc1ccc(Cl)cc1Cl)C(=O)Nc1ccc(O)cc1 (stereo not given)	99	0	6	8.8*	0	1	5	6
C[C@H](CO)N1C[C@H](C)[C@@H](CN(C)Cc2ccc3c(c2)OCO3)Oc2cc(Br)ccc2S1(=O)=O	·	-1	12	8.9*	4	-1	25*	14*
O=C1CC(N(CCc2ccccc2)C(=S)Nc2ccccc2)C(=O)N1c1ccccc1 (stereo not given)	·	0	17	8.7*	4	-24	11	8.9*
O=C(CCNS(=O)(=O)c1ccccc1C(F)(F)F)NCCCSc1ccccc1	100	0	9	8.7*	0	-1	14	10*
SMILES	Pemphigus Ab inh	KLK7 zymogen act	ADAM10 inh	ADAM17 inh	rCAG binder	MPTP block	ADAM10 counter	ADAM17 confirm
COc1cccc(C2=NN(C(=O)C3CC3)C(O)(C(F)(F)F)C2)c1 (stereo not given)	100	0	-7	2	1	0	·	·
C=CC[C@@H](Cc1ccc(F)cc1)C(=O)OC[C@@H]1CCCN1C(=O)[C@H](CC=C)CC(=O)N(CCO)Cc1ccccc1	101	0	19	10*	-3	-1	6	7
Cc1cc2nc(-c3ccc[nH]c3=O)n(Cc3cccc(F)c3)c2cc1C	103	1	i	-458	-5	0	·	·
O=C(/C=C/c1cccc([N+](=O)[O-])c1)NCCSCc1ccccc1Cl	95	0	19	8.9*	5	35	27*	14*
Cc1ccc(S(=O)(=O)N2C[C@@H](C)[C@]3(C2)[C@H](O)[C@H](OC(=O)NCc2ccccc2F)C[C@H]2C(=O)N(c4ccccc4)C(=O)[C@H]23)cc1	·	0	14	9.2*	13	-2	37*	20*
CCCCCC(=O)N1C[C@@H](n2cc(-c3ccc(F)cc3)nn2)[C@H](O)C[C@@H]1c1ccc(Cl)cc1	·	0	15	11*	5	1	29*	17*
COc1ccc(/C=N/NC(=O)c2cccc([N+](=O)[O-])c2)cc1OS(=O)(=O)c1ccc(C)cc1	103	0	0	5	4	5	·	·
CC(C)NC(=O)N(C)C[C@@H]1OCc2cn(nn2)CCCC(=O)N([C@@H](C)CO)C[C@H]1C	·	-1	-5	0	5	·	·	·
CC1(O)N(Cc2ccccc2)C(=O)OC12CCCCC2 (stereo not given)	103	0	7	9.1*	2	0	12	14*
Cn1cnnc1SCC(=O)c1cccc([N+](=O)[O-])c1	100	0	10	8.7*	12	1	2	3
C=CCN=C1NC(c2ccccc2)C(C(=O)OC)=C(C)N1Cc1ccccc1C(F)(F)F (stereo not given)	·	0	-19	-10	4	·	·	·
COc1ccccc1OCCNC(=O)CN1C(=O)NC2(CCCC2)C1=O	101	0	-1	9.3*	3	-2	8	8
